Ins promoter up = MIN6 insulin promoter up-regulation; z-score at 5 µM; 0.3% of 190,000 active; MIN6 insulin promoter-GFP reporter, high-content imaging; hits give high values;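 active = z-score above 3 at 5 µM with at least 500 cells counted in the well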
WT yeast gro inh = growth inhibition of WT yeast, mitochondrial fusion screen; mitochondrial fusion phenotypic screen, WT strain; inhibition, % at 10 µM; AID 1362; 2.1% of 190,000 active; in the data active = inhibition above about 58%; tested in S. cerevisiae
INS promoter inh = TRM-6 insulin promoter activity inhibition; TRM-6 cells (human fetal islet line), insulin promoter-eGFP reporter, imaging; reporter expression induced with tamoxifen; inhibition, % at 2 µM; 0.9% of 130,000 active; AID 1273;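 active = inhibition above the mean plus 3 SD, with well images judged a real hit on visual review, cut at about 60% in these data, passing the limit was not always enough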
L major viab = reduces viability of Leishmania major promastigotes; 9% of 200,000 active; inhibition, % at 10 µM; resazurin fluorescence viability; in the data active = inhibition above about 50%;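 also: promastigotes grown with compound for 44 hours at 28 °C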
Autophagy HCS = alters autophagy in cells; MEF GFP-LC3 puncta imaging; test concentration mostly 10 µM; calls only at 10 µM (by protocol); 0.98% of 190,000 active;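 active = percentage of spot-positive cells more than 3 SD above its plate mean, without a fluorescence outlier flag or 80% toxicity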
Each line names hits and unclear results; the compound was inactive in the other large screens. This is a sample that favours compounds with a hit; in the whole collection about 11% have one here.

O=C(CSCC(=O)Nc1ccccc1)N/N=C/c1c(O)ccc2ccccc12	L major viab 99.6
CC(C)(C)OC(=O)N[C@@H](CC(=O)OCc1ccccc1)C(=O)O	none (no result: INS promoter inh)
CCNC(=O)C(=O)Nc1ccc([N+](=O)[O-])cc1	none
CCc1ccc2[nH]c(=O)c(CN(CCN(CC)CC)C(=O)Nc3ccccc3OC)cc2c1	Autophagy HCS active (no result: INS promoter inh)
O=C(NC1CCN(Cc2ccccc2)CC1)c1ccc2c(c1)OCCCO2	none (no result: WT yeast gro inh, INS promoter inh, L major viab, Autophagy HCS)
COc1ccc(/C=N/Nc2cc(C)nc(-n3nc(C)cc3C)n2)cc1	WT yeast gro inh 60, L major viab 96 (no result: Ins promoter up, INS promoter inh)
CCOC(=O)N1CCC(N2CCN(S(=O)(=O)c3ccc4ccccc4c3)CC2)CC1	L major viab 98
Cc1nn(-c2ccccc2)c(N)c1C(O)(CC(=O)C(F)(F)F)C(F)(F)F (stereo unspecified)	none (no result: INS promoter inh)
O=C(Nc1nnc(COc2ccc(F)cc2)s1)c1cccs1	none
Cc1cc(C)nc(NS(=O)(=O)c2ccc(N/C=C\C(=O)c3ccc(Cl)cc3)cc2)n1	INS promoter inh 70
O=C(O)CSc1ncnc2sc(-c3ccccc3)cc12	none (no result: INS promoter inh)
CC1/C(=N/O)CC(c2ccccc2)N(C)C1c1ccccc1 (stereo unspecified)	WT yeast gro inh 98 (no result: Ins promoter up)
CCn1c(NCc2ccc3c(c2)OCO3)nc2ccccc21	L major viab 77.7
CN(C)c1ccc(/C=N/NC(=O)c2sccc2-n2cccc2)cc1	none
COC(=O)C1=C(C)N(C)C(=S)NC1c1ccc(OC)cc1OC (stereo unspecified)	none (no result: INS promoter inh)
CCc1ccc2c(c1)C1(NN=C(c3ccc(C)cc3)S1)C(=O)N2 (stereo unspecified)	Ins promoter up inconclusive, L major viab 99
COc1nc(-c2ccccc2)nc(C)c1CC(=O)O	none (no result: INS promoter inh)
Nc1cc(Cl)nc(N/N=C/c2c(O)ccc3ccccc23)n1	L major viab 91.0
CC(CCc1ccccc1)NC(=O)CSc1ccccc1 (stereo unspecified)	L major viab 52, Autophagy HCS active
Nc1ccccc1SCC(=O)Nc1nccs1	none (no result: INS promoter inh)
CCOc1ncccc1C(=O)NCc1ccccc1Cl	none
CC(=O)N(C)c1ccc(N=Nc2c(C)[nH]n(C(N)=S)c2=O)cc1	none
CC(CO)Nc1nc(SCc2ccccc2)nc2sc3c(c12)CCC3 (stereo unspecified)	WT yeast gro inh 75.1
COc1cccc(N=Nc2c(N)[nH]n3c(=O)c4c(nc23)CCCC4)c1	L major viab 74, Autophagy HCS active (no result: INS promoter inh)
COc1ccc(-c2cnc(NCc3cc4c(cc3[N+](=O)[O-])OCO4)n2C)cc1	L major viab 98
CCN(Cc1ccncc1)Cc1nc(CC2CC2)no1	none
COC(=O)Cn1c(=NC(=O)CN2C(=O)CCC2=O)sc2cc(S(N)(=O)=O)ccc21	none
COc1ccccc1OCc1ccc(C(=O)Nc2ccc(Cl)cn2)o1	none (no result: INS promoter inh)
CC1(NC(=O)CC[N+](C)(C)CCO)CS(=O)(=O)CC1S(=O)(=O)[O-] (stereo unspecified)	none (no result: INS promoter inh)
c1coc(CNc2c3c(nc4ncnn24)CCCC3)c1	none
Cc1ccnn1CC(=O)N/N=C/c1cn[nH]c1-c1ccc(F)cc1	none (no result: WT yeast gro inh, INS promoter inh, L major viab, Autophagy HCS)
Cc1ccc(C(=O)Cn2nnc(-c3cccs3)n2)cc1	none (no result: WT yeast gro inh, INS promoter inh, L major viab, Autophagy HCS)
Cn1c(-c2ccc3c(c2)OCO3)cnc1NCc1ccc(Cl)cc1	L major viab 92
CN(Cc1ccno1)Cc1cn(C)nc1-c1ccc(Oc2ccccc2)cc1	none (no result: INS promoter inh)
CCOc1ccc(NC2=C(OC)C(=O)c3ccccc3C2=O)cc1	none
O=C(NCCCn1ccnc1)c1cc2nc(-c3ccc(Br)cc3)cc(C(F)(F)F)n2n1	L major viab 99
C=CCn1c(=NC(=O)c2cc(-c3cccs3)nc3ccccc23)sc2cc(S(N)(=O)=O)ccc21	Ins promoter up 9
Cc1cc(C)nc(Sc2ncnc(N)c2[N+](=O)[O-])n1	L major viab 58 (no result: INS promoter inh)
O=C(OCC(=O)N1CCc2ccccc2C1)c1cccc([N+](=O)[O-])c1	none (no result: INS promoter inh)
Cc1ccc(OCc2n[nH]c(=S)n2C2CCCCC2)cc1	WT yeast gro inh 66.1
C=CCn1c(NCc2ccccc2)nc2ccccc21	none (no result: Ins promoter up, INS promoter inh)
NNc1nc2c(F)cc(F)cc2s1	L major viab 95
Cn1c(=O)[nH]c(=O)c2c1nc(NCc1ccco1)n2Cc1ccccc1Cl	none (no result: INS promoter inh)
COc1ccc(C(=O)NNC(=O)C(NC(=O)c2ccccc2NC(=O)c2ccco2)C(C)C)cc1 (stereo unspecified)	L major viab 67
O=C(c1ccc(S(=O)(=O)N2CCOCC2)cc1)N1CCOCC1	none (no result: Ins promoter up)
CCOC(=O)c1c(-c2ccc(OC)cc2)csc1NC(=O)C1CCCO1 (stereo unspecified)	L major viab 52
S=C(NCCCn1ccnc1)Nc1ccc(Cl)cc1Cl	none
CCCc1ccc(-c2cc(C(=O)NC3=NCCS3)c3ccccc3n2)cc1	WT yeast gro inh 80 (no result: INS promoter inh)
O=C(NCCN1CCCC1)C1(S(=O)(=O)c2ccc(Cl)cc2)CC1	Ins promoter up 3.1
CC(C)C(=O)Nc1nnc(SCC(=O)NCc2cccs2)s1	WT yeast gro inh 77.4 (no result: INS promoter inh)
CCOC(=O)c1c(N)sc(C(=O)Nc2ccccc2)c1C	L major viab 58 (no result: INS promoter inh)
CC1=NN(C(N)=S)C(=O)C1N=Nc1ccc(C)cc1C (stereo unspecified)	WT yeast gro inh 70, L major viab 60
CCN(CC)c1ccc(NC2CC(=O)N(CCc3ccc(OC)cc3)C2=O)cc1 (stereo unspecified)	none (no result: WT yeast gro inh, INS promoter inh, L major viab, Autophagy HCS)
O=C(Cn1c(=O)c2c(ncn2Cc2ccccc2)n(Cc2ccccc2)c1=O)N1CCc2ccccc21	L major viab 100
O=C(NNC1=Nc2cccc3cccc1c23)c1ccccc1Br	L major viab 53 (no result: INS promoter inh)
C=CCc1c(C)nc(SC)nc1Nc1ccc(C(C)=O)cc1	L major viab 71 (no result: INS promoter inh)
Cc1c(Cl)cccc1NC(=O)COC(=O)c1c2c(nc3ccccc13)CCN(Cc1ccccc1)C2	L major viab 99, Autophagy HCS active
COc1ccccc1NC(=S)NCc1cccnc1	L major viab 68
CN(C)CCNC(=S)Nc1ccccc1C(C)(C)C	none
O=C(NCCO)/C(=C\c1ccc([N+](=O)[O-])o1)NC(=O)c1ccccc1	none (no result: INS promoter inh)
O=C(N/N=C/c1c[nH]c2ccccc12)c1cc(-c2ccccc2)n[nH]1	L major viab 79.1
N=c1c2c(-c3ccccc3)c(-c3ccccc3)n(Cc3ccccc3)c2ncn1CCO	L major viab 100, Autophagy HCS active
CCOc1ccccc1NC(=S)NCCc1ccc(F)cc1	WT yeast gro inh 62 (no result: INS promoter inh)
Cc1cc(Br)ccc1-n1[nH]c(C)c(C=Nc2cccc3nsnc23)c1=O	none (no result: INS promoter inh)
CCOC(=O)C1CCCN(C2CC(=O)N(c3ccc(C)cc3)C2=O)C1 (stereo unspecified)	INS promoter inh 68
O=C(NC1CCCCC1)N(Cc1cc2cc3c(cc2[nH]c1=O)OCCO3)C1CCCCC1	L major viab 69
